# Compounds with a hit are over-represented: about 2.7% of the library has one in this group of screens.
# Peg3 prom inh: Peg3 promoter activity inhibition; HeLa PEG-Prom luciferase reporter, luminescence, overnight; inhibition, % at 20 µM; actives 1.7% (n = 360,000); AID 588405;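 active = inhibition of at least 50% at 20 µM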
# CF NFkB block: cystic fibrosis NF-kB activation inhibition | actives 0.86% (n = 360,000) | inhibition, % at 5 µM | KKLEB NF-kB-GFP reporter, PAF-induced, GFP fluorescence overnight | AID 588850;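 active = at least 50% inhibition at 5 µM, scaled per plate between neutral and stimulator controls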;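 also: PAF is a Pseudomonas aeruginosa culture filtrate used as stimulus; plate controls were PAF-stimulated DMSO wells for no effect and unstimulated DMSO wells for full effect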
# TRPM1 prom inh: reduces MITF-dependent TRPM1 promoter luciferase signal; SK-MEL-5 TRPM1 promoter luciferase, 24 h; inhibition, % at 12.5 µM; actives 0.83% (n = 330,000);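 active = mean inhibition across replicates of 60% or more, whatever share of single replicates reaches that level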
# KKLEB tox: CF airway cell cytotoxicity counter-screen; KKLEB CF airway cells viability, ATPlite luminescence, overnight; active compounds read low; cells stimulated with P. aeruginosa culture filtrate; activity change (cytotoxicity), % at 5 µM; actives 0.36% (n = 360,000);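 active = corrected activity change at or below -50% at 5 µM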
# Shn3 inh set2: Schnurri-3 reporter inhibition in Clone20 osteoblasts; Clone20 osteoblast Shn3 3'UTR firefly luciferase, 24 h; actives 0.52% (n = 360,000); inhibition, % at 12.5 µM;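 active = mean inhibition of at least 75% with every replicate also reaching 75%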;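 also: 0% = median of neutral control wells and 100% = pilot-screen positive control compound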
# HIF-2a inh: blocks HIF-2a reporter activity. 786-0 RCC cells HIF-2a reporter, luciferase luminescence, overnight. inhibition, % at 18.8 µM. actives 0.72% (n = 360,000). AID 624352;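 active = inhibition of the luminescence signal of 40% or more relative to plate controls, in a single-dose primary screen at 18.75 µM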
# The depositor's hits bear a star; . = no result given.
SMILES,Peg3 prom inh,CF NFkB block,TRPM1 prom inh,KKLEB tox,Shn3 inh set2,HIF-2a inh
COc1cc(NC(=O)CSc2nc(C3CC3)nc3ccccc23)cc(OC)c1,99*,42,18,-32,0,16
CCOC(=O)C1(C)CCCN(C(=O)c2cc(C#N)cs2)C1 (stereo unspecified),-7,-18,.,14,7,6
N/C(=N\OC(=O)c1cc([N+](=O)[O-])ccc1Cl)c1cccnc1,62*,-2,-3,4,17,-5
O=C(/C=C/c1ccccc1)NC(NC(=S)Nc1cccc(O)c1)C(Cl)(Cl)Cl (stereo unspecified),24,21,10,-3,12,16
O=C(CCl)N1c2ccccc2Sc2c1ccc1ccccc21,58*,4,30,-16,-2,-41
COc1cccc(-c2cnc(C(O)c3ccc(C(C)(C)C)cc3)[nH]2)c1 (stereo unspecified),12,20,.,-15,-7,-19
O/C(=C\c1nc2ccccc2[nH]1)c1cccs1,-237,-42,-6,8,-65,-247
ON=C1c2cc(OCCN3CCCCC3)ccc2-c2ccc(OCCN3CCCCC3)cc21,111*,-8,74*,-3,-9,-33
COc1ccc(C(C)(O)c2nc(-c3ccncc3)cs2)cc1 (stereo unspecified),20,-4,.,9,63,20
Cc1cc(C)n(-c2nc(NCCCN(C)C)c3c4c(sc3n2)CCCC4)n1,48,21,.,-21,-5,-132
COc1ccc(/C=C/C(=O)C(C)(C)C)cc1OC,83*,-2,1,3,-1,-12
Cc1ccc(-n2ncc3c(=O)n(-c4cccc(C)c4)c(=O)[nH]c32)cc1,-22,-24,.,13,-20,-45
CC(C)C[C@H]1CNC(=S)N1C[C@H]1CCCN1C[C@H](Cc1ccc(O)cc1)N1C[C@H](Cc2ccc(O)cc2)N(CCc2ccccc2)C1=S,94*,46,.,-19,-3,-22
CCOC(=O)C1CCN(c2ccccc2CN2CCN(c3ccccc3OCC)CC2)CC1,92*,33,7,-15,25,-29
Cc1cc(C(=O)NC2CCCc3c2cnn3-c2cccc(C)c2C)n(C)n1 (stereo unspecified),6,-17,28,-12,91*,11
COc1cc2ccccc2cc1C(=O)O,6,-18,-11,-7,4,7
CCCCNC(=O)c1nc(C2CCN(S(=O)(=O)c3c(OC)cccc3OC)CC2)oc1-c1ccccc1,.,.,.,.,.,6
COC(=O)[C@]1(Sc2ccc(C)cc2)CC(=O)N[C@@H]1c1ccccc1,.,.,.,.,.,-4
O=C(O)c1ccccc1Nc1cccc(C(F)(F)F)c1,1,12,-4,-59*,-3,-13
COc1ccc(NC(=O)CN(C)CC(=O)Nc2cccc(F)c2)cc1S(=O)(=O)N1CCCCC1,21,0,13,-2,1,19
Fc1cccc(Cl)c1C1SCc2nc3ccccc3n21 (stereo unspecified),11,-2,.,-2,11,-1
CC1(C)N=C(N)N=C(N)N1c1ccc(CCCCc2ccccc2)cc1,24,-7,.,-18,89*,30
COc1ccccc1NC(=O)c1oc2ccccc2c1NC(=O)c1cc(OC)c(OC)c(OC)c1,30,56*,16,-58*,28,17
COc1ccc(-c2cc3c(=O)n(CC(=O)NCCCN4CCC(Cc5ccccc5)CC4)ncn3n2)cc1,96*,24,71*,-62*,70,-6
c1ccc2c(c1)C1=NCCN1c1ccccc1-2,104*,-254,.,8,-74,-62
SMILES,Peg3 prom inh,CF NFkB block,TRPM1 prom inh,KKLEB tox,Shn3 inh set2,HIF-2a inh
CCC(C)Sc1nc2c(c(=O)[nH]1)C(c1cccs1)C1=C(CCCC1=O)N2 (stereo unspecified),55*,21,.,0,-3,24
C[C@H](NC(=O)c1ncn2c1c(=O)[nH]c1ccc(Br)cc12)c1ccccc1,100*,2,.,-3,83,9
O=C1Nc2c(Br)cc(Br)c3cccc1c23,74*,-22,-8,-3,7,2
Nc1nc(-c2ccc(F)cc2)cc(C(F)(F)F)n1,-13,23,15,-15,-3,7
Cc1cccc(N2C(=O)C(Oc3ccc(Cl)cc3Cl)C2C(=O)O)c1C (stereo unspecified),7,-8,-7,28,-1,27
CCN1CCN(c2ccc(NC(=O)c3ccccc3F)cc2Cl)CC1,-210,-4,-46,-10,-69,-213
COc1cc2c(c(OC)c1OC)-c1ccc(OC)c(=O)cc1[C@@H](NC(C)=O)CC2,-19,42,40,16,-1,12
